Rows were chosen to be rich in hits. Some 21% of all compounds tested hit in one or more screens of this group.
Pf growth 48h: inhibits P. falciparum growth in the first generation, 48 h; AID 504832; Potency, µM (highest dose often 28.7 µM), for inactives: top-dose activity change, negative = inhibition, most hits filed as inhibitors; P. falciparum luciferase growth in erythrocytes, 48 h; 310,000 compounds, 5.9% hits; note: potency is the fitted concentration of half-maximal effect; % is set by controls: 0 for no effect and ±100 for the full control effect
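Parasite viability was followed by luminescence of a genomically integrated firefly luciferase. Cultures held 0.1% parasitemia at 2% hematocrit (final), incubated under 5% CO2 at 37 C.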
Shiga toxin inh: blocks Shiga toxin action in Vero cells. Vero cells, Shiga toxin protein synthesis inhibition reporter. inhibition, % at 38.7 µM. 290,000 compounds, 9.2% hits; in the data active = inhibition mostly above about 28%, no sharp cut-off; inactive = mostly below about 43%; note: 0% is about no effect
Cycloheximide cs: counter-screen for Shiga toxin inhibitors: cycloheximide protein synthesis inhibition; 300,000 compounds, 12% hits; max response, %; cell reporter, cycloheximide protein synthesis inhibition counterscreen; in the data active = max response mostly above about 13%, no sharp cut-off; inactive = mostly below about 14%; note: read at 38.3 µM for the half of the compounds with a filed dose; 0% is about no effect
Pf growth 96h: P. falciparum growth inhibition at 96 hours; P. falciparum luciferase reporter growth, 96 h; Potency, µM (doses to about 28.7 µM), for inactives: top-dose activity change, negative = inhibition, usual class: inhibitors; 320,000 compounds, 6.9% hits; AID 504834; note: potency is the fitted concentration of half-maximal effect; % is set by controls: 0 for no effect and ±100 for the full control effect
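Compounds incubated with erythrocytes infected by luciferase-expressing P. falciparum (2% hematocrit, 0.05% parasitemia final) for 96 hours, 37 C in 5% CO2. Growth inhibition scored as decreased luciferase luminescence.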
* marks the source's active call; other numbers are inactive results; ? = inconclusive; / = no result shown; [ ] = dose if it differs, or a comment. Unless noted, calls come from the whole dose curve; as a rule, active = well fitted inhibition curve with a large enough effect; inconclusive = small, poorly fitted or top-dose-only effect, or another doubt; inactive = no such curve, though single readings can be large or run the other way.

SMILES | Pf growth 48h | Shiga toxin inh | Cycloheximide cs | Pf growth 96h
CCOC(=O)N1CCN(C(=O)CCS(=O)(=O)c2ccc3c(c2)CCN3C(=O)CC)CC1 | -16.1% | -5.6 | 3.5 | -23.4%
CC1N(C)c2cc(NC(=O)c3cccs3)c(P(=O)(Nc3ccc([N+](=O)[O-])cc3)N3CCOCC3)cc2C1(C)C (stereo not drawn) | 13.1µM* | -12.0 | -1.2 | ?
CCOc1ccc2nc(N(CCCN(C)C)C(=O)c3ccc(S(=O)(=O)N4CCCC4)cc3)sc2c1 | ? | -16.6 | -2.2 | ?
CCc1ccccc1NC(=O)C(Cc1ccccc1)c1nn[nH]n1 (stereo not drawn) | 4.2% | / | -0.9 | -14.1%
COc1ccc2oc(CS(=O)c3ccccc3)c(C(=O)O)c2c1 (stereo not drawn) | 21.5% | 4.5 | -0.4 | ?
CCCCCNC(=O)c1cc(S(=O)(=O)N2CCCC2)ccc1F | -14.0% | -9.7 | -4.6 | 11.7µM*
Cn1nnnc1SCc1csc(Nc2ccccc2)n1 | 42.2% | 123.1* | 27.8* | 143.4%
CCOc1ccc(C(=O)COC(=O)c2cccc(-n3cnnn3)c2)cc1 | 102.1% | 50.7* | 56.2* | 44.6%
COCCCNC(=O)c1cc2c(-c3ccc(Cl)cc3)nn(C)c2s1 | / | -15.0 | -4.6 | 43.0%
COc1ccc(NC(=O)c2cc(C)no2)cc1Cl | 4.15µM* | 20.2 | 11.9 | 3.7µM*
CCCc1ccc(-c2cc(C(=O)N/N=C/c3ccc([N+](=O)[O-])o3)c3ccccc3n2)cc1 | / | 59.0 | 22.8* | 1.65µM*
Cn1ncc(Cl)c1C(=O)Nc1ccc(CN2CCCCC2)cc1 | -24.9% | 31.3 | 0.4 | 49.6%
Cc1nc([N+](=O)[O-])cn1CC(O)c1ccc(F)cc1 (stereo not drawn) | 4.4% | -10.2 | 0.5 | 6.3%
CC1CCCCN1C(=O)c1c([N+](=O)[O-])cnn1C (stereo not drawn) | 5.1% | -7.6 | -3.5 | 6.7%
O=C(CSc1ccc(-c2cccnc2)nn1)Nc1ccc(F)cc1 | -3.5% | 15.5 | 4.7 | ?
CC(=O)COC(=O)c1ccc2noc(-c3ccccc3)c2c1 | 28.5% | 59.2* | 13.9* | 38.5%
O=C(NCc1nc(-c2ccccc2)cs1)c1ccccc1 | 87.7% | 29.7* | 19.2* | -21.1%
CN(Cc1ccccc1F)C(=O)CN1c2cccc3cccc(c23)S1(=O)=O | -32.2% | / | / | 1.8%
COc1ccc(C(C)=O)cc1CN1C(=O)NC2(CCCCCC2)C1=O | 6.4% | -11.6 | -8.9 | /
Cc1nc(N)nc(Nc2ccc(Cl)cc2)c1Br | 34.2% | 43.3* | 34.4* | ?
CN(C)S(=O)(=O)c1ccc(NC(=O)c2ccc3ncsc3c2)cc1 | ? | 62.2* | 22.1 | ?
Clc1ccc(-c2nc(-c3cnccn3)no2)cc1 | 212.8% | 58.6* | 30.2* | 289.5%
COCCCC1CCN(C(=O)C2CCC(=O)N(CCc3ccccc3)C2)CC1 (stereo not drawn) | ? | 55.7* | 45.7* | -19.7%
CCc1nc(SCc2ccc(C(=O)OC)o2)c2c(=O)n(C)c(=O)n(C)c2n1 | 8.28µM* | -10.8 | -3.3 | 2.62µM*
O=C(c1cn(Cc2ccccc2)c2ccccc12)C1CC1 | -21.7% | 12.4 | 11.8* | 0.2%
SMILES | Pf growth 48h | Shiga toxin inh | Cycloheximide cs | Pf growth 96h
O=S(=O)(NCc1csc(-c2ccccc2)n1)c1ccc(Cl)s1 | -15.8% | -6.3 | 4.5 | ?
Cc1csc(=O)n1CCC(=O)OCC(=O)NNC(=O)c1ccc(Cl)cc1 | 7.1% | / | / | 1.9%
CCN(CC)c1ccc(-c2nn3c(-c4ccccc4OC)nnc3s2)cc1 | 2.62µM* | 17.5 | -0.6 | 11.4%[5.75 µM]
CCc1cccc2c1NC(=O)C21N2CCCC2C(C(=O)c2ccc3ccccc3c2)C12C(=O)Nc1ccccc12 (stereo not drawn) | ? | -4.2 | 1.3 | ?
CCCCN(C(=O)C1=CC=CN2CCS(=O)(=O)N=C12)c1ccccc1 | ? | / | / | -10.4%
O=C(NCCCN1CCCC1)c1ccc2c(c1)N(Cc1cccc(Cl)c1)C(=O)c1ccccc1S2=O (stereo not drawn) | 3.29µM* | -21.4 | -5.5 | 0.0%
Cc1onc(-c2ccccc2)c1C(=O)Nc1ccc(OC(C)C)cc1 | 3.3% | -2.4 | -1.3 | -9.2%
CC(C)CNC(=O)c1ccc(Cl)c(Cl)c1 | 0.8% | 34.0 | -3.3 | -22.0%
CC(=O)Nc1cccc(C(=O)OCC(=O)NCc2ccc(F)cc2)c1 | 13.1µM* | 28.0 | 17.5 | 32.5%
COc1cc(C2C(C(=O)c3ccc(C)o3)=C(O)C(=O)N2CCN2CCOCC2)ccc1OCCC(C)C (stereo not drawn) | ? | 10.3 | 5.0 | ?

Assay outcomes as filed in PubChem.
